Results filed as inconclusive are left out. Calls of active or inactive are those of the source. Unless noted, calls come from the whole dose curve; as a rule, active = well fitted curve in the direction sought with a large enough effect; inconclusive = small, poorly fitted or top-dose-only effect, or another doubt; inactive = no such curve, though single readings can be large; an effect the other way counts as inactive or inconclusive.
Target: Mitogen-activated protein kinase 10 (Mus musculus) (UniProt Q61831)
Test: JNK3 AlphaScreen Assay (AID 530; active = well fitted curve in either direction with a large enough effect, not every such curve was filed as active;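 note: kinase came from lysate of stimulated human HepG2 cells; signal reports phosphorylation of biotinylated GST-cJun 1-79 at Ser73 with 10 µM ATP; % is set by controls: 0 for no effect and ±100 for the full control effect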)
Conditions: JNK3 lysate, c-Jun phosphorylation; series mostly up to 57.1 µM; activity change, negative = inhibition: at the top concentration
How it was run: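 Phosphorylation of biotinylated GST-cJun(1-79) at Ser73 is measured by AlphaScreen proximity luminescence. Enzyme is JNK3 in HepG2 lysates activated with interleukin-1beta and tumor necrosis factor alpha; ATP is 10 uM final.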

Compound	activity change, negative = inhibition
COc1ccc2[nH]cc(CCNc3ncncc3-c3cccc(C#N)c3)c2c1	-25.6% (inactive)
COc1ccccc1CNc1nc(-c2ccoc2)nc2ccccc12	-9.04% (inactive)
COc1ccc(CNc2cc(-c3cccc(NS(C)(=O)=O)c3)ncn2)c(OC)c1	-1.47% (inactive)
COc1ccc2[nH]cc(CCNc3cc(-c4ccccc4OC)ncn3)c2c1	-23.4% (inactive)
Cc1ncc(COP(=O)(O)O)c(C)c1O	4.19% [at 11.4 µM] (inactive)
C=CC(=C)CCC=C(C)C	-7.89% (inactive)
COc1ccccc1-c1nc(NC2CC2)c2ccccc2n1	-2.4% (inactive)
COc1ccc2[nH]cc(CCNc3ncncc3-c3ccccc3C)c2c1	-29.6% (inactive)
Cc1ccccc1-c1nc(Nc2ccncc2)c2ccccc2n1	-13.2% (inactive)

Target: 3',5'-cyclic-AMP phosphodiesterase 4B (Homo sapiens) (UniProt Q07343)
Sequence (Q07343 whole entry, looked up): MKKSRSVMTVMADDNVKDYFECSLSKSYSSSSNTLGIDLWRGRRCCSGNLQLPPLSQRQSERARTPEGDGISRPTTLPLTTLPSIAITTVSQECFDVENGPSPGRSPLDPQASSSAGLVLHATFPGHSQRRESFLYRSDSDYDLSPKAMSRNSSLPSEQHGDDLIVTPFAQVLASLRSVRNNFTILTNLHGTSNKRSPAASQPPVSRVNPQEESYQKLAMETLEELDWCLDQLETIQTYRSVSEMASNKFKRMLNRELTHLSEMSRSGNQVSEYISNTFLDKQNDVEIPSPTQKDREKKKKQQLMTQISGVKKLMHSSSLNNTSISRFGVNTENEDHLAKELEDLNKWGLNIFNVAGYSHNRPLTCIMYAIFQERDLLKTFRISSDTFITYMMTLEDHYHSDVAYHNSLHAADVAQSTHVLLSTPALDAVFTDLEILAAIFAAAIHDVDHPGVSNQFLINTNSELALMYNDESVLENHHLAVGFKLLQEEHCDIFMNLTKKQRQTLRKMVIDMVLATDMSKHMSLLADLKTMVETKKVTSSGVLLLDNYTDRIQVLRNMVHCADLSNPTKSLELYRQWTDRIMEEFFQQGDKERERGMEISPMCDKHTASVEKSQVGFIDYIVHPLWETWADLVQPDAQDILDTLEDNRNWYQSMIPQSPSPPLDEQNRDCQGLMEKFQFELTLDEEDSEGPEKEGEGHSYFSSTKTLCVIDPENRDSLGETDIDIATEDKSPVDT
Test: qHTS Assay for Inhibitors of PDE-IV (AID 607; active = well fitted activation curve with a large enough effect in the main read-out, with a control signal flat, not every such curve was filed as active; note: % of control where 0% means no effect)
Conditions: HEK293 ACTOne CNG channel cells, membrane potential fluorescence; series mostly up to 22.9 µM; activation (PDE inhibition): at the top concentration
How it was run: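 HEK293 ACTOne cells with CNG channel (1000/well), endogenous PDE4; membrane potential dye, compounds up to 22.9 uM final. Fluorescence Ex 535/Em 590; RO 20-1724 (100 uM final) as reference.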

Compound	activation (PDE inhibition)
COc1ccc2[nH]cc(CCNc3ncncc3-c3cccc(C#N)c3)c2c1	-12.5% (inactive)
COc1ccc(CNc2cc(-c3cccc(NS(C)(=O)=O)c3)ncn2)c(OC)c1	18.9% (inactive)
COc1ccc2[nH]cc(CCNc3cc(-c4ccccc4OC)ncn3)c2c1	7.3% (inactive)
Cc1ncc(COP(=O)(O)O)c(C)c1O	-1.41% (inactive)
Cc1cnc(CNc2ncnc3ccc(-c4ccc(N(C)C)cc4)cc23)cn1	-2.38% (inactive)
COc1ccc2[nH]cc(CCNc3ncncc3-c3ccc4c(c3)OCO4)c2c1	-34.4% (inactive)
COCCn1c(=O)c(CCc2ccccc2)nc2cnc(Oc3ccccc3)nc21	10.3% (inactive)
COc1ccc2[nH]cc(CCNc3ncncc3-c3ccccc3C)c2c1	-34.3% (inactive)

Target: Cytochrome P450 3A4 (Homo sapiens) (UniProt P08684)
Sequence (P08684 whole entry, looked up): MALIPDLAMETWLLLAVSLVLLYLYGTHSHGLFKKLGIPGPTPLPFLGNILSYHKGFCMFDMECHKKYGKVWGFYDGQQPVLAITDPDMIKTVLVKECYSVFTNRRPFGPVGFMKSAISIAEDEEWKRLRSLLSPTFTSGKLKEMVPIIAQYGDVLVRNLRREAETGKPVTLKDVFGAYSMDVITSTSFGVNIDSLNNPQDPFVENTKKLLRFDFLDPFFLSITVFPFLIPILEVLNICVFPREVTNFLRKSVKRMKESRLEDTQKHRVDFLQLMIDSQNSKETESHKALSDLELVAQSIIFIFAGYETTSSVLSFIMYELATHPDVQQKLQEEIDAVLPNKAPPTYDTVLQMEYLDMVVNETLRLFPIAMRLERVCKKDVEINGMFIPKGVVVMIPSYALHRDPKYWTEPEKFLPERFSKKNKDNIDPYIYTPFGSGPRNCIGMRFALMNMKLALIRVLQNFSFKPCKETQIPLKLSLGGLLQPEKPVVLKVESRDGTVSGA
Test: qHTS Assay for Inhibitors and Substrates of Cytochrome P450 3A4 (AID 884); note: nearly all actives have a fitted effect of over 50% in size; note: potency is the fitted concentration of half-maximal effect; for activity change, negative = inhibition: % is set by controls: 0 for no effect and ±100 for the full control effect
Conditions: recombinant CYP3A4, Luciferin-PPXE luminescence; series mostly up to 57.1 µM; activity change, negative = inhibition: at the top concentration
How it was run: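 Luminescent readout of luciferin produced by CYP3A4 (20 nM) dealkylation of Luciferin-PPXE, 25 uM (its KM). NADPH-driven reaction ran 60 min at RT after 10 min compound preincubation; data scaled to 57 uM ketoconazole as 100% inhibition.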

Compound	Potency	activity change, negative = inhibition
COc1ccc(CNc2cc(-c3cccc(NS(C)(=O)=O)c3)ncn2)c(OC)c1	2.51 µM (active)	–
COc1ccc2[nH]cc(CCNc3cc(-c4ccccc4OC)ncn3)c2c1	6.31 µM (active)	–
C=CC(=C)CCC=C(C)C	–	-6.36% (inactive)
COc1ccc2[nH]cc(CCNc3ncncc3-c3ccccc3C)c2c1	0.316 µM (active)	–
Cc1ccccc1-c1nc(Nc2ccncc2)c2ccccc2n1	6.31 µM (active)	–

Target: Cytochrome P450 3A4 (Homo sapiens) (UniProt P08684)
Test: qHTS Assay for Activators of Cytochrome P450 3A4 (AID 885); note: nearly all actives have a fitted effect of over 65% in size
Conditions: recombinant CYP3A4, Luciferin-PPXE luminescence, 60 min; series mostly up to 57.1 µM; activity change, positive = activation: at the top concentration
How it was run: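 Human CYP3A4 dealkylates Luciferin-PPXE to luciferin, which luciferase detection converts to light. Substrate was at its KM (25uM), buffer 200mM KPO4, reaction 60 min at RT.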

Compound	activity change, positive = activation
COc1ccc(CNc2cc(-c3cccc(NS(C)(=O)=O)c3)ncn2)c(OC)c1	-101% (inactive)
COc1ccc2[nH]cc(CCNc3cc(-c4ccccc4OC)ncn3)c2c1	-85.5% (inactive)
Cc1cnc(CNc2ncnc3ccc(-c4ccc(N(C)C)cc4)cc23)cn1	-83.2% (inactive)
COc1ccccc1-c1nc(NC2CC2)c2ccccc2n1	-97.3% (inactive)
COc1ccc2[nH]cc(CCNc3ncncc3-c3ccccc3C)c2c1	-92.9% (inactive)
Cc1ccccc1-c1nc(Nc2ccncc2)c2ccccc2n1	-65.7% (inactive)

Target: Dual specificity protein kinase CLK4 (Homo sapiens) (UniProt Q9HAZ1)
Sequence (Q9HAZ1 whole entry, looked up): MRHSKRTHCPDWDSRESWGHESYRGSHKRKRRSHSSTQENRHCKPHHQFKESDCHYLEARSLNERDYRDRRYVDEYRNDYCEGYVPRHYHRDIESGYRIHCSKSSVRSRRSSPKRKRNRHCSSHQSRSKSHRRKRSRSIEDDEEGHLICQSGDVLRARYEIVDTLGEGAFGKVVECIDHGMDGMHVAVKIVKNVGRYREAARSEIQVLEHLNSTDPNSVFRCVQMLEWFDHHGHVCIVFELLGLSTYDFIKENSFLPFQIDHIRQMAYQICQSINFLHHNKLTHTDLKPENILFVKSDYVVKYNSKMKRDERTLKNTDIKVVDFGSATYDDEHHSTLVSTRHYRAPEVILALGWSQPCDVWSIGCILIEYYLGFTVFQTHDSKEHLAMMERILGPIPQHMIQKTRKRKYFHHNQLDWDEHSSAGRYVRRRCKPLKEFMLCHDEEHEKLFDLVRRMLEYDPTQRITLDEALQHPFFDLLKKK
Test: qHTS Assay for Inhibitors of CDC-like Kinase 4 (Kinase-Glo Assay) (AID 1770); note: nearly all actives have a fitted effect of over 65% in size; note: potency is the fitted concentration of half-maximal effect; for activity, negative = inhibition: % is set by controls: 0 for no effect and ±100 for the full control effect
Conditions: recombinant Clk4, Kinase-Glo ATP depletion luminescence; series mostly up to 66.7 µM; activity, negative = inhibition: at the top concentration
How it was run: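 Substrate mix (RS peptide 100 uM, ATP 1 uM) dispensed, compound pinned in, then Clk4 added to 25 nM final. Incubated 4.5 h at RT; Kinase-Glo reagent added, luminescence read after 5 min.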

Compound	activity, negative = inhibition	Potency
COc1ccc(CNc2cc(-c3cccc(NS(C)(=O)=O)c3)ncn2)c(OC)c1	-27.6% (inactive)	–
COc1ccc2[nH]cc(CCNc3cc(-c4ccccc4OC)ncn3)c2c1	–	12.6 µM (active)
Cc1cnc(CNc2ncnc3ccc(-c4ccc(N(C)C)cc4)cc23)cn1	–	8.91 µM (active)
COc1ccc2[nH]cc(CCNc3ncncc3-c3ccc4c(c3)OCO4)c2c1	–	8.91 µM (active)
COCCn1c(=O)c(CCc2ccccc2)nc2cnc(Oc3ccccc3)nc21	-0.494% (inactive)	–

Target: Dual specificity protein kinase CLK4 (Homo sapiens) (UniProt Q9HAZ1)
Test: qHTS Assay for Inhibitors of CDC-like Kinase 4 (ADP-Glo Assay) (AID 1771); note: nearly all actives have a fitted effect of over 70% in size; note: potency is the fitted concentration of half-maximal effect; for activity change, negative = inhibition: % is set by controls: 0 for no effect and ±100 for the full control effect
Conditions: recombinant CLK4, ADP-Glo luminescence; series mostly up to 80 µM; activity change, negative = inhibition: at the top concentration
How it was run: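 ADP production was read by ADP-Glo luminescence after residual ATP depletion, following 1 h room-temperature reaction of 25 nM Clk4, 1 uM ATP and 100 uM RS peptide with MgCl2, EGTA, DTT and Triton X-100.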

Compound	Potency	activity change, negative = inhibition
COc1ccc2[nH]cc(CCNc3ncncc3-c3cccc(C#N)c3)c2c1	25.1 µM (active)	–
COc1ccccc1CNc1nc(-c2ccoc2)nc2ccccc12	–	-9.13% (inactive)
COc1ccccc1-c1nc(NC2CC2)c2ccccc2n1	14.1 µM (active)	–
COc1ccc2[nH]cc(CCNc3ncncc3-c3ccccc3C)c2c1	28.2 µM (active)	–
Cc1ccccc1-c1nc(Nc2ccncc2)c2ccccc2n1	25.1 µM (active)	–

Target: Ubiquitin carboxyl-terminal hydrolase 1 (Homo sapiens) (UniProt O94782)
Sequence (O94782 whole entry, looked up): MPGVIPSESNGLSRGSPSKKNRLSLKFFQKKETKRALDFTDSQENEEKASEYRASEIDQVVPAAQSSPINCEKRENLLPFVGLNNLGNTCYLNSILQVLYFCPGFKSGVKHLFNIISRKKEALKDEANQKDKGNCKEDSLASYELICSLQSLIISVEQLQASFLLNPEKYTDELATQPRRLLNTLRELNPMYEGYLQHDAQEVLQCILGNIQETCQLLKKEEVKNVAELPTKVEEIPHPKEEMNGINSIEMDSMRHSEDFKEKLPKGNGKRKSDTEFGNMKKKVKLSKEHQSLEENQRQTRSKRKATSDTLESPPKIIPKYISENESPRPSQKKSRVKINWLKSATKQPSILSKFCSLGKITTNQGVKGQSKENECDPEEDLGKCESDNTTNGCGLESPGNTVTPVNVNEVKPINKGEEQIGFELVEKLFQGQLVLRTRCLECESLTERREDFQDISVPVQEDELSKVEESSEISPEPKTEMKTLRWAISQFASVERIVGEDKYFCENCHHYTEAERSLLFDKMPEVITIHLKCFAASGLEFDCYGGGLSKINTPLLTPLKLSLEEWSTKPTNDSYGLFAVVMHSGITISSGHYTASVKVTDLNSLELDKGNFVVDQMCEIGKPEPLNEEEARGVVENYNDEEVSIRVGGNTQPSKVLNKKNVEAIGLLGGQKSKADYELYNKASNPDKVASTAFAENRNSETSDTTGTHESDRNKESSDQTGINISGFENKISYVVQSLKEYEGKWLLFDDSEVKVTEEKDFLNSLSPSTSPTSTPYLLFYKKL
Test: Inhibitors of USP1/UAF1: Pilot qHTS (AID 504865);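 note: rhodamine fluorescence freed from ubiquitin-rhodamine substrate followed over time; top concentration of the series differs between compounds; % is set by controls: 0 for no effect and ±100 for the full control effect; nearly all actives have a fitted effect of over 35% in size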
Conditions: purified USP1/UAF1, Ub-rhodamine cleavage fluorescence; series mostly up to 54.9 µM; activity change, negative = inhibition: at the top concentration
How it was run: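 In 50mM HEPES pH 7.8 containing 0.5mM EDTA, 1mM TCEP, 0.1 mg/ml BSA and 0.01% Tween-20, 1nM USP1/UAF1 is exposed to compound for 15 min, then Ub-Rho (150nM final) is added and fluorescence is read over time.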

Compound	activity change, negative = inhibition
COc1ccc2[nH]cc(CCNc3ncncc3-c3cccc(C#N)c3)c2c1	-4.39% (inactive)
CC(=O)OC1CC2CCC1(C)C2(C)C (stereo unspecified)	-4.44% [at 114 µM] (inactive)
COc1ccccc1CNc1nc(-c2ccoc2)nc2ccccc12	-15% (inactive)
COc1ccc(CNc2cc(-c3cccc(NS(C)(=O)=O)c3)ncn2)c(OC)c1	-19.6% (inactive)
COc1ccc2[nH]cc(CCNc3cc(-c4ccccc4OC)ncn3)c2c1	-16.3% (inactive)
Cc1cnc(CNc2ncnc3ccc(-c4ccc(N(C)C)cc4)cc23)cn1	-15.8% (inactive)
COc1ccccc1-c1nc(NC2CC2)c2ccccc2n1	-19.4% (inactive)
COc1ccc2[nH]cc(CCNc3ncncc3-c3ccccc3C)c2c1	-13.6% (inactive)

Test system: not listed separately
Test: Viability counterscreen for antagonist of constitutive androstane receptor (CAR) against the NCATS DSHEA and TCM libraries (AID 1794837);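 note: compound exposure lasted 24 h before viability reading; 0% is about no effect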
Conditions: CAR reporter cell line viability counterscreen, qHTS; series mostly up to 40 µM; viability change, negative = cytotoxic: at the top concentration
How it was run: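 Cells: HepG2 line carrying CYP2B6 reporter and hCAR, seeded and attached 5 h. Then pin-transferred test substances plus agonist CITCO at 48 uM final; 24 h incubation; fluorogenic viability reagent, 1 h.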

Compound	viability change, negative = cytotoxic
O=C(/C=C/c1ccc(O)c(O)c1)O[C@@H]1CC(C(=O)O)=C[C@@H](O)[C@H]1O	-2.43% (inactive)
CC(C)=CCCC(C)(OC1OC(COC2OC(CO)C(O)C2O)C(O)C(O)C1O)C1CCC2(C)C1C(O)CC1C3(C)CCC(OC4OC(CO)C(O)C(O)C4OC4OC(CO)C(O)C(O)C4O)C(C)(C)C3CCC12C (stereo unspecified)	-2.25% (inactive)
CC[C@H](CC[C@@H](C)[C@H]1CCC2C3CCC4C[C@@H](O)CC[C@]4(C)C3CC[C@@]21C)C(C)C (stereo partly specified)	-5.24% (inactive)
O=C(O)CC(O)(C(=O)O)C(O)C(=O)O (stereo unspecified)	-3.06% (inactive)
CCCCCC(=O)CC	-21.6% [at 121 µM] (inactive)
C=C1CC[C@H](O)C/C1=C\C=C1/CCC[C@]2(C)[C@@H]([C@H](C)CC[C@H](C)C(C)C)CC[C@@H]12	-2.05% (inactive)
CC1(C)C2CCC1(C)C(O)C2 (stereo unspecified)	-4.21% (inactive)
O[C@@H]1[C@@H](O)[C@H](OC/C=C/c2ccccc2)O[C@H](CO[C@@H]2OC[C@H](O)[C@H](O)[C@H]2O)[C@H]1O	-3.33% (inactive)
CC(=O)O[C@H]1[C@H](O[C@H]2CC[C@]34C[C@]35CC[C@]3(C)[C@@H]([C@@]6(C)CC[C@@H](C(C)(C)O)O6)[C@@H](O)C[C@@]3(C)[C@@H]5C[C@H](O[C@@H]3O[C@H](CO)[C@@H](O)[C@H](O)[C@H]3O)[C@H]4C2(C)C)OC[C@@H](O)[C@@H]1O	-8.55% (inactive)
OCC1=C[C@@H](O)[C@@H]2C=CO[C@@H](OC3O[C@H](CO)[C@@H](O)[C@H](O)[C@H]3O)[C@H]12 (stereo partly specified)	7.21% (inactive)
CCCCCCCCCC=O	7.24% [at 68.2 µM] (inactive)
CC(=O)OC1CC2CCC1(C)C2(C)C (stereo unspecified)	1.86% (inactive)
CC(C)=CCCC(C)=CCCC(C)=CCCC=C(C)CCC=C(C)CCC=C(C)C	-3.97% (inactive)
CCCCCCCCCCCCCCCCCCCCCCCCCCCCCCO	-4.15% [at 5 µM] (inactive)
CC(C)c1ccc(C=O)cc1	-1.82% [at 68.2 µM] (inactive)
O=Cc1ccccc1O	-7.51% [at 68.2 µM] (inactive)
CC/C=C\C/C=C\C/C=C\C/C=C\CCCCC(=O)O	-11.8% [at 5 µM] (inactive)
C=C1C[C@@]23CC[C@H]4[C@@](C)(CCC[C@@]4(C)C(=O)O[C@@H]4O[C@H](CO)[C@@H](O)[C@H](O)[C@H]4O)[C@@H]2CC[C@]1(O[C@@H]1O[C@H](CO)[C@@H](O)[C@H](O[C@@H]2O[C@H](CO)[C@@H](O)[C@H](O)[C@H]2O)[C@H]1O[C@@H]1O[C@@H](C)[C@H](O)[C@@H](O)[C@H]1O)C3	-11.3% (inactive)
C=C1C[C@]23CC[C@H]4[C@@](C)(CCC[C@@]4(C)C(=O)O)[C@@H]2CC[C@@]1(O[C@@H]1O[C@H](CO)[C@@H](O)[C@H](O)[C@H]1O[C@@H]1O[C@H](CO)[C@@H](O)[C@H](O)[C@H]1O)C3	-5.06% (inactive)
Cc1ccc(C(C)C)cc1	-22.4% [at 68.2 µM] (inactive)
Cc1ncc(COP(=O)(O)O)c(C)c1O	-5.73% (inactive)
OCCc1ccc(O)cc1	-5.67% [at 68.2 µM] (inactive)
CN(CC(=O)O)C(=N)N	-13% [at 121 µM] (inactive)
COc1ccc(C(=O)O)cc1	4.79% [at 68.2 µM] (inactive)
CC(C)(O)[C@@H]1CC[C@](C)([C@@H]2[C@H](O)C[C@]3(C)C4C[C@@H](O[C@H]5O[C@@H](CO)[C@H](O)[C@@H](O)[C@@H]5O)C5C(C)(C)[C@H](O[C@H]6OC[C@H](O)[C@@H](O)[C@@H]6O)CC[C@]56CC46CC[C@@]23C)O1 (stereo partly specified)	4.93% (inactive)
C=CC(=C)CCC=C(C)C	5.36% (inactive)
CC1=CCC(O)(C(C)C)CC1 (stereo unspecified)	-4.25% [at 68.2 µM] (inactive)
CCCCCC/C=C\CCCCCCCC(=O)O	-17.2% (inactive)
CC(C)=CCC[C@](C)(O[C@@H]1O[C@H](CO)[C@@H](O)[C@H](O)[C@H]1O)[C@H]1CC[C@]2(C)[C@@H]1[C@H](O)C[C@@H]1[C@@]3(C)CC[C@H](O)C(C)(C)[C@@H]3[C@@H](O[C@@H]3O[C@H](CO)[C@@H](O)[C@H](O)[C@H]3O[C@@H]3O[C@@H](C)[C@H](O)[C@@H](O)[C@H]3O)C[C@]12C	-1.08% (inactive)
C[C@@H]1O[C@@H](OC[C@H]2OC(Oc3c(-c4ccc(O)c(O)c4)oc4cc(O)cc(O)c4c3=O)[C@H](O)[C@@H](O)[C@@H]2O)[C@H](O)[C@H](O)[C@H]1O (stereo partly specified)	-22.7% (inactive)

Reference: PubChem BioAssay (NCATS)
